± gives the standard deviation of the averaged measurements.

Common to all, as to assay: cell viability (% of vehicle); higher = less cytotoxic
Common to all, as to details: 10 µM; 72 h

Test [1] deals with HCI01 (cells of a triple-negative basal-like breast cancer xenograft).
Test [2] relates to HCI09 (cells of a triple-negative luminal androgen receptor type breast cancer xenograft).
For test [3], the system named is HCI11 (cells of an ER-positive luminal breast cancer xenograft).
Test [4] has as its system UCD52 (cells of a triple-negative basal-like breast cancer xenograft).
In test [5] the test system is WHIM2 (cells of a triple-negative basal-like breast cancer xenograft).
Test [6] relates to WHIM30 (cells of a triple-negative basal-like breast cancer xenograft).
The test system of test [7] is HCI03 (cells of an ER-positive luminal breast cancer xenograft).
In test [8] the test system is HCI13 (cells of an ER-positive luminal breast cancer xenograft).
Test [9] relates to HCI16 (cells of a triple-negative basal-like breast cancer xenograft).
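Also: PDX cells carrying CMV promoter-driven luciferase, viability read as total photon flux per second by IVIS imaging following D-luciferin, vehicle control 0.1% DMSO.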

`CN1CCN(c2ccc3c(c2)NC(=C2C(=O)N=c4cccc(F)c4=C2N)N3)CC1` [Dovitinib (TKI-258, CHIR-258)]: the cell viability amounted to 92.5 ± 18 in test [1]; 49.8 ± 24 in test [2]; 79 in [3]; 125 ± 32 in test [4]; 69.8 ± 20 in [5]; 104 ± 1.8 in [6].

For `O=C(CCCCCCNC(=O)c1cnc(N(c2ccccc2)c2ccccc2)nc1)NO` [Rocilinostat (ACY-1215)], the cell viability in test [7] worked out at 108; in test [2], 45.1 ± 28; in [8], 49.3 ± 7.8; in test [5], 51.2 ± 8.8.

For the compound `OCC1OC(O)C(O)C(O)C1O` [Dextrose (D-glucose)], the cell viability came to 123.4 ± 0.67 in [1]; 106 ± 1.3 in [2]; 125 in test [3]; 124 ± 6.9 in test [8]; 110 in [9]; 88.77 ± 0.6 in test [4]. For the same compound, the cell viability is 105 ± 3.9 in [5] and 153 ± 12 in [6].

On to `Nc1nc(NC2CC2)c2ncn(C3C=CC(CO)C3)c2n1.O=S(=O)(O)O` (stereo unspecified) [Abacavir sulfate], for which the cell viability in [1] is 161 ± 13; in test [3], 139; in test [8], 134 ± 16; in test [9] it was 157; in [4], 196 ± 5.3; in test [5], 128 ± 5.2.

As for `C[C@@H]1C\C=C/C=C\C=C/C=C\[C@H](O[C@@H]2O[C@H](C)[C@@H](O)[C@H](N)[C@@H]2O)C[C@@H]2O[C@](O)(C[C@@H](O)C[C@H]3O[C@@H]3/C=C\C(=O)O1)C[C@H](O)[C@H]2C(=O)O` [Natamycin], the cell viability in test [7] worked out at 137; in test [2] it was 121 ± 19; in test [3] it was 146; in test [8], 144.5 ± 1.4; in test [4] it was 156 ± 48; in [5], 103 ± 9.2. The compound further came in with a cell viability in test [6] of 199 ± 34.

Regarding `O=C(C=Cc1cccc(S(=O)(=O)Nc2ccccc2)c1)NO` [Belinostat (PXD101)], the cell viability amounted to 104 in test [7]; 39.6 ± 33 in test [2]; 6.42 in [3]; 55.1 ± 25 in test [8]; 43.7 ± 1.1 in test [5].

For `Cn1cnc2c(F)c(Nc3ccc(Br)cc3Cl)c(C(=O)NOCCO)cc21` [AZD6244 (Selumetinib)], the cell viability came out at 83.9 in [7]; 82.9 ± 23 in [2]; 112 in test [3]; 92.21 ± 0.79 in test [8]; 84.4 ± 13 in [4]; 79.7 ± 8.5 in test [5].

In the case of `Cc1cnc(Nc2ccc(OCCN3CCCC3)cc2)nc1Nc1cccc(S(=O)(=O)NC(C)(C)C)c1`, the cell viability amounted to 173 in test [7]; 133 ± 44 in test [2]; 138 in test [3]; 61.6 ± 12 in [8]; 161 in test [9]; 196 ± 55 in test [4]. The compound further had a cell viability in test [5] of 43.8 ± 0.93.

For `Nc1ccccc1NC(=O)c1ccc(CNc2nccc(-c3cccnc3)n2)cc1` [Mocetinostat (MGCD0103, MG0103)], the cell viability in [7] came out at 87; in [2] it was 78.4 ± 73; in test [3], 5.73; in test [8], 150 ± 160; in test [5], 109 ± 13.

For the compound `Nc1ccccc1NC(=O)c1ccc(CNC(=O)OCc2cccnc2)cc1` [Entinostat (MS-275,SNDX-275)], the cell viability in test [7] came to 109; in test [2], 119 ± 130; in test [8] it was 58.7 ± 7.4; in [5], 75.7 ± 17.

As to `CC(=O)OCC(=O)C1CCC2C3CCC4=CC(=O)CCC4(C)C3CCC12C` (stereo unspecified) [Deoxycorticosterone acetate], the cell viability in test [7] was 132; in [2], 95.7 ± 46; in test [3] it was 112; in [8] it was 141 ± 23; in test [9], 135; in [4], 139 ± 19. The cell viability in [5] came to 140 ± 10; in test [6], 164 ± 12.

The record behind these values is the supplement of paper PMC6992640.
